# Data reported in PubChem BioAssay (NCATS).
# Inconclusive results are not listed. Values without a mark were called inactive. Calls follow the shape of the dose curve; as a rule, active = well fitted inhibition curve with a large enough effect; inconclusive = small, poorly fitted or top-dose-only effect; inactive = flat fitted curve, though single readings scatter.
# Biological target: Calcium and integrin-binding protein 1 (Homo sapiens) (UniProt Q99828)
# Test: Primary qHTS for Identification of Calcium Integrin Binding Protein 1 (CIB1) Competitor (AID 1508620); also: top concentration of the series differs between compounds
# Details: CIB1-GST / FITC-alphaIIb peptide fluorescence polarization; series mostly up to 114 µM; activity change, negative = inhibition: at the top concentration
# How it was run: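 Fluorescence polarization competition: GST-tagged CIB1 (1 uM final) preincubated with compound 15 min at room temperature, then FITC-labelled alphaIIb peptide (100 nM final) added. After 15 min at room temperature, polarization read at Ex 480/Em 540.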
# % is scaled to controls: 0 for no effect and ±100 for the full control effect.
# Sequence of Calcium and integrin-binding protein 1 (Homo sapiens) (Q99828 whole entry, looked up): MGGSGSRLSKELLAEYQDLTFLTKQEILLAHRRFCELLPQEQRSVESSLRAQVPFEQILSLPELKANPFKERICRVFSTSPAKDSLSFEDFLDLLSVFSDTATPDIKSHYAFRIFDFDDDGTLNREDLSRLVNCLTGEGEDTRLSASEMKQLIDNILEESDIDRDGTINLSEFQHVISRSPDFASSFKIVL
row,SMILES,"activity change, negative = inhibition"
1,N#Cc1nc(Nc2cccc([N+](=O)[O-])c2)nc(NC2CCCC2)n1,-10.5%
2,c1ccc(CNc2nc(-c3cccs3)nc3ccccc23)cc1,-1.12%
3,CC(C)(C)OC(=O)n1c2ccsc2c2cnn(Cc3ccccc3F)c(=O)c21,-2.96%
4,N#Cc1c(-c2csc(-c3no[n+]([O-])c3C#N)c2)no[n+]1[O-],-9.11%
5,O=C(O)c1ccc(-n2cccc2/C=C2\SC(=O)N(Cc3ccc(Cl)cc3)C2=O)cc1,6.26%
6,c1cc2c(cc1CNc1ccc(N3CCOCC3)cc1)OCO2,-1.28%
7,O=Cc1ccc(-c2ccc3ncnc(NCc4cccs4)c3c2)o1,4.7%
8,CNc1oc(-c2cccc3ncccc23)nc1C#N,-2.75%
9,CCCCN(C)C(=O)Cn1nc(-c2ccccc2C)ccc1=O,7.38%
10,Cc1cc(NS(=O)(=O)c2cc3c(cc2N[C@@H](C)CO)NC(=O)CC3)ccc1F,-3.08%
11,CC(=O)Nc1ccc(NC(=O)c2cnn3c(C)cc(C)nc23)cc1,-3.54%
12,COc1cccc(CN2C(=O)c3ccccc3NC2c2ccc(OC)c(COc3ccc(NC(C)=O)cc3)c2)c1 (configuration not stated),3.22%
13,COc1cccc(-c2no[n+]([O-])c2C#N)c1,-0.338%
14,N=c1c2c(ccn1Cc1ccccc1)Oc1ccc3ccccc3c1C2c1ccccc1 (configuration not stated),9.47%
15,O=C(c1ccc2c(c1)ncn2-c1cccc(C(F)(F)F)c1)N1CCCCC1,-0.996%
16,O=[S+]([O-])(c1ccc2c(c1)OCCO2)N1CCN([S+](=O)([O-])c2c(F)cc(Br)cc2F)CC1,8.33%
17,Cn1nnnc1Sc1ncnc2scc(-c3ccccc3C#N)c12,0.531%
